Test results taken from PubChem BioAssay (Tox21).
Inconclusive results are not listed. Where a call stands in place of a potency, no number is given. Calls of active or inactive are those of the source. Calls follow the shape of the dose curve; as a rule, active = well fitted inhibition curve with a large enough effect in the repeat runs; inconclusive = weak or mixed curves; inactive = flat fitted curve, though single readings scatter.
Potency is read from the fitted curve at half-maximal effect.

Assay: qHTS assay to identify small molecule HDAC inhibitors (AID 1259364); also: nearly all actives have a fitted effect of over 45% in size
Details: HCT-116 HDAC-Glo I/II luminescence, 2 h; series mostly up to 92.4 µM
Description: U.S. Tox21 Program National Center for Advancing Translational Sciences [NCATS] NIH Chemical Genomics Center [NCGC] U.S. Environmental Protection Agency [EPA] National Institutes of Environmental Health Sciences [NIEHS] National Toxicology Program [NTP] U.S. Food and Drug Administration [FDA] Tox21 Assay Overview: Histone deacetylases (HDACs) are a group of epigenetic enzymes that regulate gene expression by histone deacetylation. HDACs are capable of introducing epigenetic modifications and such aberrations contribute to the onset and progression of several human diseases, thus making HDACs a popular therapeutic target. For identifying endogenous class I/II HDAC inhibitors a homogenous, luminogenic HDAC I/II cell based assay was used to measure the relative activity of class I and II HDACs from cells. Wild type HCT-116 cells were used to screen Tox21 libraries for identifying class I/II HDAC inhibitors.
Tox21 Assay Protocol Summary: HCT-116 cells were dispensed at 1,500 per well in 5uL of culture medium into white solid bottom 1536-well plates (Greiner Bio-One, Monroe, NC) using a Multidrop Combi (Thermo Scientific, Waltham, MA) dispenser. The assay plates were incubated at 37 C and 5% CO2 for an overnight, and then 23nL of compounds dissolved in DMSO and positive control were transferred using a Pintool station (Wako, San Diego, CA). The assay plates were incubated at 37C and 5% CO2 for 2hr. After compound treatment, 4uL of HDAC-Glo reagent (Promega Corporation, Madison, WI) was added to each well of the assay plates using Flying Reagent Dispenser (FRD, Aurora Discovery, San Diego, CA) and incubated the assay plates at room temperature for 30min. The luminescence signal was quantified using a ViewLux plate reader (Perkin Elmer, Shelton, CT).
In the case of `CN(C)CCc1c[nH]c2cccc(O)c12`, the Potency is reported as “inactive”. In the case of `O=c1[nH]c2ccccc2n1CCCN1CCC(n2c(=O)[nH]c3cc(Cl)ccc32)CC1`, the Potency is reported as “inactive”. For `O=[N+]([O-])c1cc([N+](=O)[O-])c2ccccc2c1`, the Potency was “inactive”. For `CCOC(=O)c1ccccc1S(=O)(=O)NC(=O)Nc1nc(Cl)cc(OC)n1`, the Potency was “inactive”. In the case of `N#CCCSCCC#N`, the Potency is reported as “inactive”. With `O=C(O)COc1nc(Cl)c(Cl)cc1Cl` the Potency was “inactive”. In the case of `CCC(C)c1cc(C(C)(C)C)cc(-n2nc3ccccc3n2)c1O` (stereo not given), the Potency is reported as “inactive”. In the case of `CCCCOP(=O)(CCCC)OCCCC`, the Potency is reported as “inactive”. In the case of `CCCN(CC)CC1COC2(CCC(C(C)(C)C)CC2)O1` (stereo not given), the Potency is reported as “inactive”. With `Cc1cc(Cl)ccc1O[C@H](C)C(=O)O` the Potency was “inactive”. In the case of `Cc1ccc(CCl)cc1`, the Potency is reported as “inactive”. In the case of `Clc1ccc(CCC(Cn2ccnc2)Sc2c(Cl)cccc2Cl)cc1` (stereo not given), the Potency is reported as “inactive”. With `ClC1=C(Cl)C2(Cl)C3C(Cl)C=CC3C1(Cl)C2(Cl)Cl` (stereo not given) the Potency was “inactive”. In the case of `CC(C)[C@H](C(=O)OC(C#N)c1cccc(Oc2ccccc2)c1)c1ccc(OC(F)F)cc1` (stereo not given in full), the Potency is reported as “inactive”. For `FC(Cl)(Cl)Cl`, the Potency was “inactive”. For `COc1ccc(OC)c(CC(C)N)c1` (stereo not given), the Potency was “inactive”. For `Nc1ccc(Cc2ccc(N)c(Cl)c2)cc1Cl`, the Potency was “inactive”. In the case of `Clc1ccc(COC(Cn2ccnc2)c2ccc(Cl)cc2Cl)cc1` (stereo not given), the Potency is reported as “inactive”. With `ClC1=C(Cl)C2(Cl)C3C(Cl)C(Cl)CC3C1(Cl)C2(Cl)Cl` (stereo not given) the Potency was “inactive”. For `COc1ccc([N+](=O)[O-])cc1O`, the Potency was “inactive”. For `O=c1[nH]c2ccccc2n1C1CCN(CCCC(c2ccc(F)cc2)c2ccc(F)cc2)CC1`, the Potency was “inactive”. For `CC(C)CC(C)Nc1ccc(Nc2ccccc2)cc1` (stereo not given), the Potency was “inactive”. In the case of `Oc1cc(Cl)c(Cl)c(Cl)c1`, the Potency is reported as “inactive”. With `S=C=Nc1cccc2ccccc12` the Potency was “inactive”. For `Clc1ccc(Oc2ccccc2)cc1`, the Potency was “inactive”. For `Cl/C=C\CCl`, the Potency was “inactive”. For `CN(CCCC(=O)c1cccnc1)N=O`, the Potency was “inactive”. For `CCCCCCCCCCCCCC[P+](CCCCCC)(CCCCCC)CCCCCC` (tested in a mixture with another compound), the Potency was “inactive”. For `CCOC(=O)OC1=C(c2cc(C)ccc2C)C(=O)NC12CCC(OC)CC2` (stereo not given), the Potency was “inactive”. In the case of `CCOP(=S)(OCC)OC(Cl)C(Cl)(Cl)Cl` (stereo not given), the Potency is reported as “inactive”. With `O=C(O)c1cc[c]([Hg][Cl])cc1` the Potency was 30.6 µM (active). With `Nc1c(Oc2ccccc2)cc(O)c2c1C(=O)c1ccccc1C2=O` the Potency was “inactive”. In the case of `CCCCCCCCCC[N+](C)(C)CCCCCCCCCC`, the Potency is reported as “inactive”. With `COc1ccc(/C(=C/C(=O)N2CCOCC2)c2ccc(Cl)cc2)cc1OC` the Potency was “inactive”. In the case of `CC(=O)c1cc(C(C)(C)C)cc2c1CCC2(C)C`, the Potency is reported as “inactive”. For `CC(C)(C)OO`, the Potency was “inactive”. For `CC(C)Oc1cccc(NC(=O)c2ccccc2C(F)(F)F)c1`, the Potency was “inactive”. In the case of `c1ccc2c(c1)[nH]c1cnccc12`, the Potency is reported as “inactive”. For `COP(N)(=S)OC`, the Potency was “inactive”. In the case of `CN(C)C1CSSSC1`, the Potency is reported as “inactive”.
